Measured values as given in PubChem BioAssay (NCATS).
Results filed as inconclusive are left out. Entries that show only a call come without a potency. Active and inactive are the calls of the source. Calls follow the shape of the dose curve; as a rule, active = well fitted curve in the direction sought with a large enough effect; inconclusive = small, poorly fitted or top-dose-only effect, or another doubt; inactive = no such curve, though single readings can be large; an effect the other way counts as inactive or inconclusive.

experiment: Quantitative High-Throughput drug screen in 47 multiple myeloma cell lines against the NCATS MIPE library collection: JIM3_ECACC cell viability assay (AID 1918963; also: nearly all actives have a fitted effect of over 35% in size); conditions: JIM3 myeloma viability, CellTiter-Glo ATP, 48 h; series mostly up to 45.8 µM
In short: (§1)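 Relative luminescence from CellTiter-Glo served as the viability signal, referenced to DMSO-treated (100%) and cell-free medium (0%) controls. Treatment lasted 48 hours at 37C with 500 cells per well.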
Potency is read from the fitted curve at half-maximal effect.

Row | Compound | Potency
1 | CN(C)CCOC(c1ccccc1)c1ccccc1 | 23.5 µM (active)
2 | COc1ccccc1N1CCN(CC(O)COc2cccc3ccccc23)CC1 (configuration not stated) | 5.26 µM (active)
3 | O=c1c(-c2ccc(O)cc2)coc2cc(O)cc(O)c12 | inactive
4 | COc1cc2nc(N(C)CCCNC(=O)C3CCCO3)nc(N)c2cc1OC (configuration not stated) | inactive
5 | Clc1ccc(C(c2ccccc2Cl)C(Cl)Cl)cc1 (configuration not stated) | 20.9 µM (active)
6 | CC(C)(Oc1ccc(C2CC2(Cl)Cl)cc1)C(=O)O (configuration not stated) | inactive
7 | O=C(C1CCCCC1)N1CC(=O)N2CCc3ccccc3C2C1 (configuration not stated) | inactive
8 | CCCNCC(O)COc1ccccc1C(=O)CCc1ccccc1 (configuration not stated) | inactive
9 | CS(=O)(=O)Nc1ccc([N+](=O)[O-])cc1Oc1ccccc1 | inactive
10 | Cc1ccccc1N1C(=O)c2cc(S(N)(=O)=O)c(Cl)cc2NC1C (configuration not stated) | inactive
11 | CN1CCN2c3ccccc3Cc3ccccc3C2C1 (configuration not stated) | 20.9 µM (active)
12 | COc1ccc2c(c1)c(CC(=O)O)c(C)n2C(=O)c1ccc(Cl)cc1 | inactive
13 | Cc1cc(C(C)(C)C)cc(C)c1CC1=NCCN1 | inactive
14 | Fc1ccc([C@@H]2CCNC[C@H]2COc2ccc3c(c2)OCO3)cc1 | inactive
15 | O=C1N(c2ccccc2)c2ccccc2C1(Cc1ccncc1)Cc1ccncc1 | inactive
16 | Cc1cc(C(C)(C)C)c(O)c(C)c1CC1=NCCN1 | inactive

experiment: Quantitative High-Throughput drug screen in 47 multiple myeloma cell lines against the NCATS MIPE library collection: JIM1_ECACC cell viability assay (AID 1918964); conditions: JIM1 myeloma viability, CellTiter-Glo ATP luminescence, 48 h; series mostly up to 45.8 µM
In short: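 CellTiter-Glo luminescence (ATP) after 48 h compound exposure, 37C/5% CO2; 500 cells/well; MIPE 4.0 approved/investigational drugs pinned in; DMSO = 100%, media only = 0% viability.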

Row | Compound | Potency
17 | N[C@@H](Cc1c[nH]c2ccc(O)cc12)C(=O)O | inactive
18 | CN1CCN(C2=Nc3cc(Cl)ccc3Nc3ccccc32)CC1 | inactive
19 | Nc1nnc(-c2cccc(Cl)c2Cl)c(N)n1 | inactive
20 | OCCN(CCO)c1nc(N2CCCCC2)c2nc(N(CCO)CCO)nc(N3CCCCC3)c2n1 | 23.5 µM (active)
21 | CN(Cc1cnc2nc(N)nc(N)c2n1)c1ccc(C(=O)N[C@@H](CCC(=O)O)C(=O)O)cc1 | 0.0264 µM (active)

experiment: Quantitative High-Throughput drug screen in 47 multiple myeloma cell lines against the NCATS MIPE library collection: INA6_PLB cell viability assay (AID 1918965; also: nearly all actives have a fitted effect of over 55% in size); conditions: INA6 myeloma viability, CellTiter-Glo ATP luminescence, 48 h; series mostly up to 45.8 µM
In short: as §1

Row | Compound | Potency
22 | CN(C)CCOC(c1ccccc1)c1ccccc1 | 10.5 µM (active)
23 | NCCc1cnc[nH]1 | inactive
24 | Cn1ccc2cc3c(cc21)CCN3C(=O)Nc1cccnc1 | 14.8 µM (active)
25 | N[C@@H](Cc1c[nH]c2ccc(O)cc12)C(=O)O | inactive
26 | C[C@H]1c2cccc(O)c2C(O)=C2C(=O)[C@]3(O)C(O)=C(C(N)=O)C(=O)[C@@H](N(C)C)[C@@H]3[C@@H](O)[C@@H]21 | 37.2 µM (active)
27 | CN(C)C(=N)N=C(N)N | inactive
28 | O=C(CCCN1CCC(O)(c2ccc(Cl)cc2)CC1)c1ccc(F)cc1 | 18.7 µM (active)
29 | CC(CCc1ccc(O)cc1)NCCc1ccc(O)c(O)c1 (configuration not stated) | 18.7 µM (active)
30 | COc1ccc2c(c1)c(CC(=O)O)c(C)n2C(=O)c1ccc(Cl)cc1 | 16.6 µM (active)
31 | COc1cc2nc(N3CCN(C(=O)C4COc5ccccc5O4)CC3)nc(N)c2cc1OC (configuration not stated) | 20.9 µM (active)
32 | CN(Cc1cnc2nc(N)nc(N)c2n1)c1ccc(C(=O)N[C@@H](CCC(=O)O)C(=O)O)cc1 | 0.0372 µM (active)
